Rows were chosen to be rich in hits. Some 0.4% of all compounds tested hit in one or more screens of this group.
Rab7 wt modul: dog Rab7 wildtype GTP binding, inhibitors and activators | GST-Rab7 beads, fluorescent GTP binding, flow cytometry; actives lie on both sides; untreated = 100%, excess cold GTP = 0% | GTP binding activity (percent of control), % at 10 µM | 190,000 compounds, 0.055% hits | AID 758;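 active = fluorescent GTP binding to Rab7 beads changed by at least 20 points from the 100% baseline, either direction, mostly lower; inconclusive = compound itself probably fluorescent, or too few beads counted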;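 also: median green fluorescence of bound Bodipy-FL-GTP per Rab7 bead population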
Rac1 wt GTP bind: alters GTP binding to wildtype human Rac1; 190,000 compounds, 0.27% hits; GST-Rac1 beads, fluorescent GTP binding, flow cytometry; actives lie on both sides; 0 = cold GTP competed, 100 = untreated; GTP binding activity (% of control), % at 10 µM; P63000;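 active = GTP binding activity at least 20 points away from the 100% control level, either lower or higher; inconclusive = compound flagged as likely green fluorescent, judged across all proteins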
Rab2 wt GTP: changes GTP binding to wildtype dog Rab2A, up or down | P61105 | GST-Rab2 wt beads, Bodipy-GTP binding, flow cytometry | GTP binding activity, % at 10 µM | 190,000 compounds, 0.19% hits | AID 760;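 active = GTP binding activity at least 20 points away from 100%, either lowered or raised; inconclusive = signal likely due to the compound's own green fluorescence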;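 also: 0% = beads with excess unlabeled GTP and 100% = no-compound control corrected for plate trend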
Rac1 act GTP bind: alters GTP binding to activated mutant human Rac1; P63000; GST-Rac1 activated beads, fluorescent GTP binding, flow cytometry; actives lie on both sides; 100% means binding = to untreated wells; percent activity (GTP binding), % at 10 µM; 190,000 compounds, 0.11% hits;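 active = GTP binding at least 20 percentage points away from the 100% baseline, in either direction, so actives lie on both sides; inconclusive = Compound likely fluorescent itself, or too few beads counted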
Cdc42 wt: changes GTP binding to wildtype human Cdc42; P60953; GST-Cdc42 beads, Bodipy-GTP binding, flow cytometry; actives lie on both sides; percent activity (GTP binding), % at 10 µM; 190,000 compounds, 0.2% hits; AID 761;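 active = percent activity GTP binding at least 20 points away from the 100% baseline, either down as inhibitor or up as activator; inconclusive = compound flagged as likely green fluorescent from well-wide comparison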;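 also: median bead fluorescence of bound Bodipy-FL-GTP at 100 nM; 0% = excess unlabeled GTP control and 100% = no compound control; below 100% means less GTP binding so inhibitor and above means activator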
Target sequence (P60953 whole entry, looked up): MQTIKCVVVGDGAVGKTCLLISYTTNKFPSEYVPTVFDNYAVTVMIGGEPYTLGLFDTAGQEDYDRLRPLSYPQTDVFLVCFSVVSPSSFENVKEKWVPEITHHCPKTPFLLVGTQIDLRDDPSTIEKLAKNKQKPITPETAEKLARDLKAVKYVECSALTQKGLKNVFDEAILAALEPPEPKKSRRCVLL
HRas wt GTP: human HRas wildtype GTP binding, change in either direction; P01112; GST-Ras wt beads, Bodipy-FL-GTP binding, flow cytometry; actives lie on both sides; GTP binding activity, % at 10 µM; 190,000 compounds, 0.14% hits;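 active = GTP binding activity at least 20% away from the 100% baseline, either lowered as inhibitor or raised as activator; inconclusive = flagged as likely green fluorescent, judged across all proteins in the well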;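 also: 0% = unlabeled GTP competition control and 100% = no-compound control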
Target sequence (P01112 whole entry, looked up): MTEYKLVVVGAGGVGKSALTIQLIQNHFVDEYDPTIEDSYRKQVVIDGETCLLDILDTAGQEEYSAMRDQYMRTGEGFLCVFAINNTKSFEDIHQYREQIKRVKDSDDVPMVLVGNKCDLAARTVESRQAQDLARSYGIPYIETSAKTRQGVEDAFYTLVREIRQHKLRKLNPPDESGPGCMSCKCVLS
An asterisk follows results filed as active; ? = inconclusive; [ ] = dose if it differs, or a comment.

SMILES	Rab7 wt modul	Rac1 wt GTP bind	Rab2 wt GTP	Rac1 act GTP bind	Cdc42 wt	HRas wt GTP
COc1ccc(CNc2nc3c(c(=O)n(Cc4ccc(Br)cc4)c(=O)n3C)n2C)cc1	92	80	87	79*	83	90
C/C(N)=C(/C#N)C(=O)COC(=O)CCCNC(=O)c1ccc(Cl)cc1	105	101	103	96	102	100
O=C1c2ccccc2-n2c1nc1ccccc1c2=O	97	77*	82	88	81	82
CCCc1cc(N2CCN(C(=O)c3ccco3)CC2)n2c(nc3ccccc32)c1C#N	84	84	79*	85	87	81
O=C(CSc1n[nH]c(-c2ccccc2)n1)Nc1ccc(Br)cn1	99	106	99	103	102	100
O=c1c2c(-c3ccccc3)csc2nc2c3ccccc3c(NCCN3CCOCC3)nn12	70*	55*	65*	82	69*	65*
CCCNC(=O)COC(=O)/C=C/c1ccc(C)o1	101	100	101	98	98	98
O=C(O)C12C[C@H]3C[C@@H](C1)CC(n1ncc(N4CCN(c5ccccc5)CC4)c(Cl)c1=O)(C3)C2	101	102	99	99	102	101
O=C(/C=C/c1ccccc1)NC(NC(=S)Nc1ccc(C(=O)O)cc1)C(Cl)(Cl)Cl (configuration not stated)	88	88	79*	91	96	87
CCCc1cc(=O)[nH]c(SCc2ccccc2)n1	103	104	101	99	102	102
O=C(NCc1ccc2c(c1)OCO2)c1ccc(CSCc2cccc(Cl)c2)o1	88	83	80	82	79*	82
O=C(O)C1CSC(CCc2ccccc2)N1 (configuration not stated)	111	123*[activator]	110	112	114	109
CCOc1ccc(CCNc2ccc3nnc(-c4ccccc4)n3n2)cc1OCC	88	76*	76*	89	79*	74*
O=S(=O)(c1ccc2c(c1)N(Cc1ccc(Cl)cc1)C1CCCN21)N1CCOCC1 (configuration not stated)	99	97	97	97	100	98
COc1ccc(CCNC(=O)CCCCCNc2nc(=S)[nH]c3ccccc23)cc1OC	101	94	92	95	97	94
Cc1ccc(/C=C/C(=O)c2ccccc(=O)c2O)cc1C	87	82	81	74*	78*	84
Cc1cccc(NC(=O)CN2C(=O)N/C(=C/c3ccc(-c4cccc(C(=O)O)c4C)o3)C2=O)c1	93	97	92	92	93	91
COc1cccc2c(SCC(=O)N/N=C/c3ccc(O)c(O)c3)cc(C)nc12	89	65*	75*	84	71*	79*
CN(CC(=O)Nc1ccccc1C(F)(F)F)C(=O)CSc1nnnn1C	105	97	97	95	98	97
CCOC(=O)c1cnc2nc(C)nn2c1N	100	95	99	95	92	97
C=CCN1C(=O)/C(=C/C=C2/N(CC)c3ccc(S(=O)(=O)N(C)C)cc3N2CC)SC1=S	96	81	86	84	83	79*
COc1ccc(CCNC(=O)c2ccc(CNc3nc(=S)[nH]c4ccccc34)cc2)cc1OC	105	96	101	96	102	98
Cn1nnc(NC(=S)NC(=O)c2ccc(-c3ccc(Br)cc3)o2)n1	96	76*	86	87	81	87
O=S(=O)(Nc1nc2ccccc2[nH]1)c1ccc2ccccc2c1	92	95	93	90	94	93
COc1ccc(-c2nnc3sc(-c4ccco4)nn23)cc1OC	101	98	99	96	101	101
COc1ccc(S(=O)(=O)Cc2ccc(C(=O)N3CCN(c4cc(Cl)ccc4C)CC3)o2)cc1	77*	76*	72*	76*	74*	80
COc1ccc(C(=O)N[C@H](C(=O)OCc2cc(=O)oc3cc(C)ccc23)C(C)C)cc1	20*	33*	31*	33*	33*	37*
CC(=O)Nc1ccc(S(=O)(=O)Oc2ccc(/C=N/NC(=O)c3ccc(Cl)cc3)cc2)cc1	97	97	97	99	98	95
